Data: PubChem BioAssay AID1159580 (chemical genetic matrix, 2015)
The campaign covered roughly 5,500 compounds. About 2,000 (36%) were called active. Inconclusive results (about 18%) are left out. Rule as the data show it: active = normalized growth mostly below about 0.91 (no sharp cut-off); inconclusive = no clear call, values can overlap the other calls; inactive = mostly above about 0.92. This is one part of the list.

Assay: chemical genetic growth profiling, strain panel (AID 1159580);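 also: tested at 20 µM; growth read once vehicle control cultures reached saturation at 30 °C; 1 = growth at the plate median or of vehicle wells; lower values mean less growth of the strain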
Settings: growth OD
[1] = S. cerevisiae deletion strains, locus YAL013W, strain DEP1, hits give low values
[2] = S. cerevisiae deletion strains, locus YBR229C, strain ROT2, hits give low values
[3] = S. cerevisiae deletion strains, locus YDL101C, strain DUN1, hits give low values
[4] = S. cerevisiae deletion strains, locus YDL134C, strain PPH21, hits give low values
[5] = S. cerevisiae deletion strains, locus YDR150W, strain NUM1, hits give low values
[6] = S. cerevisiae deletion strains, locus YEL061C, strain CIN8, hits give low values
[7] = S. cerevisiae deletion strains, locus YGR078C, strain PAC10, hits give low values
[8] = S. cerevisiae deletion strains, locus YHR030C, strain SLT2, hits give low values
[9] = S. cerevisiae deletion strains, locus YHR087W, strain rtc3, hits give low values
[10] = S. cerevisiae deletion strains, locus YJR043C, strain POL32, hits give low values
[11] = S. cerevisiae deletion strains, locus YJR075W, strain HOC1, hits give low values
[12] = S. cerevisiae deletion strains, locus YLR039C, strain RIC1, hits give low values
[13] = S. cerevisiae deletion strains, locus YLR058C, strain SHM2 (second series), hits give low values
[14] = S. cerevisiae deletion strains, locus YLR085C, strain ARP6, hits give low values
[15] = S. cerevisiae deletion strains, locus YLR262C, strain YPT6, hits give low values
[16] = S. cerevisiae deletion strains, locus YML094W, strain GIM5, hits give low values
[17] = S. cerevisiae deletion strains, locus YMR219W, strain ESC1, hits give low values
[18] = S. cerevisiae deletion strains, locus YMR263W, strain SAP30, hits give low values
[19] = S. cerevisiae deletion strains, locus YNL153C, strain GIM3, hits give low values
[20] = S. cerevisiae deletion strains, locus YNL298W, strain CLA4 (second series), hits give low values
[21] = S. cerevisiae deletion strains, locus YNL322C, strain KRE1, hits give low values
[22] = S. cerevisiae deletion strains, locus YNR030W, strain Alg12, hits give low values
[23] = S. cerevisiae deletion strains, locus YOL006C, strain TOP1, hits give low values
[24] = S. cerevisiae deletion strains, locus YPL055C, strain LGE1, hits give low values
[25] = S. cerevisiae deletion strains, locus YPL241C, strain CIN2, hits give low values
[26] = S. cerevisiae deletion strains, locus YPR135W, strain CTF4, hits give low values

Measured: normalized growth

COC(=O)/C(=C/N(C)C)Sc1cc(C)c(Cl)cc1Cl
inactive: [1] 0.945 | [2] 0.968 | [3] 1.01 | [4] 0.983 | [5] 0.958 | [6] 0.951 | [7] 0.979 | [9] 0.939 | [10] 0.983 | [11] 0.935 | [13] 0.939 | [14] 0.91 | [16] 0.914 | [17] 0.959 | [18] 0.946 | [19] 0.992 | [20] 0.925 | [22] 0.942 | [23] 0.978 | [24] 0.922 | [25] 0.947 | [26] 0.747
active: [8] 0.296 | S. cerevisiae deletion strains, locus YKL190W, strain CNB1, hits give low values 0.91 | [12] 0.622 | [15] 0.587 | [21] 0.933

Cc1ccc(-c2csc(-c3cccnc3)n2)c(C)c1
inactive: S. cerevisiae deletion strains, locus YAR019C, strain CDC15, hits give low values 0.948 | S. cerevisiae deletion strains, locus YBL105C, strain PKC1, hits give low values 0.967 | S. cerevisiae deletion strains, locus YBR135W, strain CKS1, hits give low values 0.954 | S. cerevisiae deletion strains, locus YBR136W, strain MEC1, hits give low values 0.958 | S. cerevisiae deletion strains, locus YBR160W, strain CDC28, hits give low values 0.963 | S. cerevisiae deletion strains, locus YDL017W, strain CDC7, hits give low values 0.967 | S. cerevisiae deletion strains, locus YDL028C, strain MPS1, hits give low values 0.964 | [3] 0.938 | S. cerevisiae deletion strains, locus YDL108W, strain KIN28, hits give low values 0.964 | S. cerevisiae deletion strains, locus YDL132W, strain cdc53, hits give low values 0.946 | S. cerevisiae deletion strains, locus YDL214C, strain PRR2, hits give low values 0.88 | S. cerevisiae deletion strains, locus YDR052C, strain DBF4, hits give low values 0.96 | S. cerevisiae deletion strains, locus YDR054C, strain cdc34, hits give low values 0.943 | S. cerevisiae deletion strains, locus YDR226W, strain ADK1, hits give low values 0.964 | S. cerevisiae deletion strains, locus YDR477W, strain SNF1, hits give low values 0.87 | S. cerevisiae deletion strains, locus YER123W, strain YCK3, hits give low values 0.769 | S. cerevisiae deletion strains, locus YER133W, strain GLC7, hits give low values 0.85 | S. cerevisiae deletion strains, locus YFL009W, strain cdc4, hits give low values 0.954 | S. cerevisiae deletion strains, locus YFL029C, strain CAK1, hits give low values 0.943 | S. cerevisiae deletion strains, locus YFR003C, strain YPI1, hits give low values 0.959 | S. cerevisiae deletion strains, locus YFR019W, strain FAB1, hits give low values 0.821 | S. cerevisiae deletion strains, locus YFR028C, strain CDC14, hits give low values 0.947 | S. cerevisiae deletion strains, locus YGR040W, strain KSS1, hits give low values 0.832 | S. cerevisiae deletion strains, locus YGR052W, strain FMP48, hits give low values 0.933 | S. cerevisiae deletion strains, locus YGR092W, strain DBF2, hits give low values 0.737 | S. cerevisiae deletion strains, locus YHR079C, strain IRE1, hits give low values 0.839 | S. cerevisiae deletion strains, locus YHR082C, strain KSP1, hits give low values 0.901 | S. cerevisiae deletion strains, locus YHR205W, strain SCH9, hits give low values 0.886 | S. cerevisiae deletion strains, locus YIL147C, strain SLN1, hits give low values 0.957 | S. cerevisiae deletion strains, locus YJL095W, strain BCK1, hits give low values 0.772 | S. cerevisiae deletion strains, locus YJL128C, strain PBS2, hits give low values 0.946 | S. cerevisiae deletion strains, locus YJL157C, strain FAR1, hits give low values 0.898 | S. cerevisiae deletion strains, locus YJR016C, strain ILV3, hits give low values 0.956 | S. cerevisiae deletion strains, locus YJR066W, strain TOR1 (second series), hits give low values 0.796 | S. cerevisiae deletion strains, locus YJR066W, strain TOR1, hits give low values 0.833 | S. cerevisiae deletion strains, locus YKL048C, strain ELM1, hits give low values 0.939 | S. cerevisiae deletion strains, locus YKL067W, strain YNK1, hits give low values 0.897 | S. cerevisiae deletion strains, locus YKL101W, strain HSL1, hits give low values 0.914 | S. cerevisiae deletion strains, locus YKL193C, strain SDS22, hits give low values 0.945 | S. cerevisiae deletion strains, locus YKL203C, strain TOR2, hits give low values 0.847 | S. cerevisiae deletion strains, locus YLR133W, strain CKI1, hits give low values 0.905 | S. cerevisiae deletion strains, locus YLR403W, strain SFP1, hits give low values 0.809 | S. cerevisiae deletion strains, locus YML070W, strain DAK1, hits give low values 0.891 | S. cerevisiae deletion strains, locus YMR001C, strain CDC5, hits give low values 0.957 | S. cerevisiae deletion strains, locus YMR205C, strain PFK2 (second series), hits give low values 0.879 | S. cerevisiae deletion strains, locus YMR277W, strain FCP1, hits give low values 0.951 | S. cerevisiae deletion strains, locus YNL006W, strain LST8, hits give low values 0.96 | S. cerevisiae deletion strains, locus YNL020C, strain ARK1, hits give low values 0.898 | S. cerevisiae deletion strains, locus YNL161W, strain CBK1, hits give low values 0.96 | S. cerevisiae deletion strains, locus YNL183C, strain NPR1, hits give low values 0.826 | S. cerevisiae deletion strains, locus YNL207W, strain RIO2, hits give low values 0.935 | S. cerevisiae deletion strains, locus YNL222W, strain SSU72, hits give low values 0.955 | S. cerevisiae deletion strains, locus YNL307C, strain MCK1 (second series), hits give low values 0.862 | S. cerevisiae deletion strains, locus YOL078W, strain AVO1, hits give low values 0.953 | S. cerevisiae deletion strains, locus YOL136C, strain PFK27, hits give low values 0.894 | S. cerevisiae deletion strains, locus YOR061W, strain CKA2, hits give low values 0.912 | S. cerevisiae deletion strains, locus YOR119C, strain RIO1, hits give low values 0.881 | S. cerevisiae deletion strains, locus YOR231W, strain MKK1, hits give low values 0.841 | S. cerevisiae deletion strains, locus YOR329C, strain SCD5, hits give low values 0.951 | S. cerevisiae deletion strains, locus YPL031C, strain PHO85, hits give low values 0.832 | S. cerevisiae deletion strains, locus YPL153C, strain RAD53, hits give low values 0.838 | S. cerevisiae deletion strains, locus YPL204W, strain HRR25, hits give low values 0.796 | S. cerevisiae deletion strains, locus YPL209C, strain IPL1, hits give low values 0.955 | S. cerevisiae deletion strains, locus YPR025C, strain CCL1, hits give low values 0.959 | S. cerevisiae deletion strains, locus YPR106W, strain ISR1, hits give low values 0.957 | S. cerevisiae deletion strains, locus YPR111W, strain DBF20, hits give low values 0.966 | S. cerevisiae deletion strains, strain NNK1, hits give low values 0.947 | S. cerevisiae deletion strains, strain TSCII, hits give low values 0.948
active: [8] 0.763 | S. cerevisiae deletion strains, locus YLR113W, strain HOG1, hits give low values 0.854 | S. cerevisiae deletion strains, locus YPL256C, strain CLN2, hits give low values 0.849

CC(C)(C)c1cc(-c2csc(-c3ccc(Cl)cc3)n2)cc(C(C)(C)C)c1O
inactive: [1] 1 | [2] 1.02 | S. cerevisiae deletion strains, locus YCL061C, strain MRC1, hits give low values 1.01 | [3] 1.02 | [4] 1.02 | [5] 0.943 | [6] 1.03 | [7] 1.01 | [8] 1.09 | [9] 1.01 | S. cerevisiae deletion strains, locus YJL187C, strain SWE1, hits give low values 1.02 | [10] 1.01 | [11] 1.03 | [12] 1.09 | [13] 1.02 | [15] 1.05 | [16] 1.03 | [17] 1.01 | [18] 0.96 | [19] 1 | [20] 1.04 | [21] 1.01 | [22] 1.03 | [23] 1.18 | [24] 0.911 | [25] 1.01 | [26] 1.07 | S. cerevisiae strains, strain wild type, hits give low values 1.02
active: [14] 1.22 [resistant]
